Data reported in PubChem BioAssay (NCI).
This is part of a sample that, as a whole, favours compounds with a hit. Of some 83,000 tested, about 20% had one in any assay.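 Percent growth is the endpoint: 0 to 100 indicates growth inhibition (40 means 60% inhibition), 0 means no net growth, and negative values indicate cell death.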 Activity calls are given as the source filed them. How the source made its calls: active means growth percent below 10; inactive means the rest.

Each compound was assayed on MDA-MB-468 breast (assay: NCI-60 one-dose screen, 48 h (100 = growth as untreated, 0 = no growth, -100 = all killed)). Details: 10 µM unless noted.

Question: Which growth does the source give for `COc1c(O[C@@H]2OC(CO)[C@H](O)[C@H](O)C2O)cc2oc3cc(O)c(CC=C(C)C)c(O)c3c(=O)c2c1CC=C(C)C` (stereo not given in full) here?
Answer: 99.8% (inactive)

Question: For `CCC(c1ccccc1)C(CC)c1ccc(O)c(O)c1` (stereo not given), which growth is on record?
Answer: 90.9% (inactive)

Question: `COc1ccc(Oc2nc(Nc3ccc(N4CCOCC4)cc3)ncc2NC(=O)c2cc(OC)cc(OC)c2)cc1` was tested. Which growth did it give?
Answer: 86.6% (inactive)

Question: Which growth does the source give for `O=C1c2c(c3c4cccc(F)c4[nH]c3c3ccc4ccccc4c23)C(=O)N1O` here?
Answer: 54.3% (inactive)

Question: `CCCCC(CCc1ccc([N+](=O)[O-])cc1)(C(C)=O)C(=O)OCC` (stereo not given) was tested. Which growth did it give?
Answer: 83.8% (inactive)
